Pf growth 96h: Primary qHTS for delayed death inhibitors of the malarial parasite plastid, 96 hour incubation; P. falciparum luciferase reporter growth, 96 h; Potency, µM (titrated, usually from 28.7 µM), most hits filed as inhibitors; 6.9% of 320,000 active
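96 h incubation, 37 C, 5% CO2, of luciferase-reporter P. falciparum-infected RBCs (2% hematocrit, 0.05% parasitemia final) with test compounds; endpoint luminescence.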
CHX counter: Cycloheximide Counterscreen for Small Molecule Inhibitors of Shiga Toxin; cell reporter, cycloheximide protein synthesis inhibition counterscreen; max response, %; 12% of 300,000 active; AID 2314, 2010; in the data active = max response mostly above about 13%, no sharp cut-off; inactive = mostly below about 14%; note: read at 38.3 µM for the half of the compounds with a filed dose
Shiga toxin inh: A qHTS for Small Molecule Inhibitors of Shiga Toxin; Vero cells, Shiga toxin protein synthesis inhibition reporter; inhibition, % at 38.7 µM; 9.2% of 290,000 active; AID 2315, 2010; in the data active = inhibition mostly above about 28%, no sharp cut-off; inactive = mostly below about 43%
Pf growth 48h: Primary qHTS for delayed death inhibitors of the malarial parasite plastid, 48 hour incubation; P. falciparum luciferase growth in erythrocytes, 48 h; Potency, µM (series often up to 28.7 µM), actives largely listed as inhibitors; 5.9% of 310,000 active
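Luciferase-expressing P. falciparum in infected erythrocytes (2% hematocrit, 0.1% parasitemia final) in RPMI 1640/0.5% Albumax were exposed to compound for 48 hours at 37 C, 5% CO2; growth read as luminescence.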
Each line names hits and unclear results; the compound was inactive in the other large screens. Only some compounds are listed: those with a hit (about 21% of all), similar ones and a draw of the others. Unless noted, calls come from the whole dose curve; as a rule, active = well fitted inhibition curve with a large enough effect; inconclusive = small, poorly fitted or top-dose-only effect, or another doubt; inactive = no such curve, though single readings can be large or run the other way.

COCc1cc(C)nc(SCC[N+](C)(C)CC(=O)Nc2cccc(C(F)(F)F)c2)c1C#N	Pf growth 96h inconclusive, Pf growth 48h inconclusive
Cc1cc(Br)ccc1NC(=O)CN(C)C(=O)C1CSC2(C)CCC(=O)N12 (configuration not stated)	none (no result: CHX counter, Shiga toxin inh)
Cc1cc2c(s1)c1cnn(Cc3ccc(Cl)cc3)c(=O)c1n2C	none (no result: Pf growth 96h, Pf growth 48h)
CCCCSCCCNC(=O)c1ccc(CS(=O)(=O)c2ccccc2OC)o1	none
C=CCN1C(=O)CSC1=Nc1cccc(O)c1	none (no result: Pf growth 96h)
O=C(Cc1ccc(F)cc1)Nc1nnc(SCC(=O)NC2CCCC2)s1	none
COc1cccc(CNS(=O)(=O)c2c(C(=O)N3CCCCCC3)c(C)n(C)c2C)c1	none
Cc1cc2nc(SCCOC(=O)Nc3ccc(Cl)cc3)nc(C)c2cc1C	none
O=C(CNc1ccccc1N1CCCC1=O)Nc1cc(C(F)(F)F)ccc1-n1cncn1	none (no result: CHX counter, Shiga toxin inh)
COc1cc(/C=N/NC(=O)c2cc(-c3cccs3)nc3ccccc23)ccc1O	Pf growth 96h inconclusive, Shiga toxin inh 45, Pf growth 48h inconclusive
CCN(CC)S(=O)(=O)c1cc(C(=O)Nc2ccc(Cl)cn2)ccc1C	CHX counter 33.0, Shiga toxin inh 79.5 (no result: Pf growth 96h)
O=[N+]([O-])c1ccc(NCc2ccc(Cl)cc2)nc1	CHX counter 39.2, Shiga toxin inh 62.7
O=c1c(Cc2ccccc2)c(O)ccn1C1CCCCCCC1	Pf growth 48h inconclusive
Cc1ccc(NC(=O)C2CC(=O)N/C(=N/N=C/c3ccco3)S2)cc1C (configuration not stated)	Pf growth 96h inconclusive
c1ccc2[nH]c(NCc3ccc4c(c3)OCO4)nc2c1	CHX counter 34, Shiga toxin inh 63
COc1ccc(-c2[nH]ncc2CN2CCCC(C(=O)c3ccc(OC)cc3OC)C2)cc1 (configuration not stated)	Pf growth 96h 0.828µM, Pf growth 48h 13.1µM
CCNC(=S)N/N=C/c1sccc1C	Pf growth 96h inconclusive, Shiga toxin inh 33.7, Pf growth 48h inconclusive
Cc1cc(C)cc(NC(=O)N2CCN(C/C=C/c3ccccc3)CC2)c1	Pf growth 96h 2.94µM
CC(Oc1ccccc1F)C(=O)NNC(=O)c1cccc(S(=O)(=O)N2CCN(C)CC2)c1 (configuration not stated)	Pf growth 96h inconclusive (no result: CHX counter, Shiga toxin inh)
CCN(CC)CCCn1c(C)cc2c(c1=O)C(c1ccc(OC)c(OC)c1OC)C(C#N)=C(N)O2 (configuration not stated)	Pf growth 96h 0.93µM, Pf growth 48h inconclusive
COc1ccc(O)c(C(=O)c2cc(C#N)c(=O)n(-c3ccc(Cl)cc3)c2)c1	Pf growth 96h 5.9µM, Pf growth 48h 7.4µM
Cc1ccc(C2(C)NC(=O)N(CC(=O)NNC(=O)c3ccoc3C)C2=O)cc1 (configuration not stated)	none (no result: CHX counter, Shiga toxin inh)
O=C(N/N=C/c1ccncc1)c1cc(Br)ccc1OCc1ccccc1	Pf growth 96h 2.94µM, Pf growth 48h inconclusive
CCCCCc1nnc(NC(=O)OCCC)s1	CHX counter 13.5 (no result: Pf growth 96h)
COc1ccc(CC(=O)NCc2nc(-c3ccccc3)no2)cc1	none
Cc1cccc(CS(=O)(=O)c2ncc(CO)n2C)c1	none (no result: Pf growth 48h)
N/C(=N\OC(=O)c1ccccc1Cl)c1cccc([N+](=O)[O-])c1	CHX counter 37, Shiga toxin inh 52
O=C(CNC(=O)c1ccco1)OCc1ccc(C(=O)Oc2ccccc2)cc1	Pf growth 96h inconclusive, CHX counter 33, Shiga toxin inh 24
Cc1ccc(C(=O)Nc2nnc(CC(=O)N/N=C/c3ccncc3)s2)cc1	Pf growth 96h inconclusive, CHX counter 30, Shiga toxin inh 57
COc1ccc(C(=O)c2c[nH]cc2-c2ccccc2)cc1	none
CCOC(=O)C1(Cc2ccc(OC)cc2)CCN(C(=O)CN2CCCCC2=O)CC1	CHX counter 17, Shiga toxin inh 26
Cc1cccc(C2=N[C@@H](Cc3ccccc3)CO2)c1	CHX counter 49.0, Shiga toxin inh active (no result: Pf growth 96h, Pf growth 48h)
O=C(Nc1ccc(N2CCOCC2)cc1)C1CC(=O)N(c2ccc(F)cc2)C1 (configuration not stated)	Pf growth 96h 10µM
CCN(CC)CCNC(=O)c1ccc(NC(=O)c2ccc(Cl)c(S(=O)(=O)Nc3ccccc3OC)c2)cc1	Pf growth 96h 2.33µM, Pf growth 48h inconclusive
Cn1ccnc1SCC(=O)Nc1cccc(O)c1	CHX counter 20.8 (no result: Pf growth 96h)
COC(=O)C1=C(C)N=c2s/c(=C/c3cccs3)c(=O)n2C1c1cccs1 (configuration not stated)	Pf growth 48h inconclusive
Cc1cccc(C(=O)NNC(=O)c2ccccc2O)c1	CHX counter 39, Shiga toxin inh 38
COc1ccc(Cn2c(C)nc3c(c(=O)c4ccccc4n3C)c2=O)cc1	Pf growth 96h inconclusive, Pf growth 48h inconclusive
COc1ccc(CCC(C)N(C)Cc2ccccc2)cc1 (configuration not stated)	Pf growth 96h inconclusive
O=C(NCc1ccccc1)C1CCCN(C(=O)NCc2ccccc2)C1 (configuration not stated)	none
CC(C)(CO)NCC#Cc1ccccc1	none
CC(=O)[C@@]1(O)C(C)CC2C3C=C(C)C4=Cc5c(cnn5-c5ccccc5)C[C@]4(C)C3C(O)C[C@@]21C (some centres not stated)	Pf growth 96h 10.4µM, Pf growth 48h 5.22µM
CSc1ccc(S(=O)(=O)Nc2ccc(OCC(=O)N3CCOCC3)cc2)cc1	none
CN(Cc1c(F)cccc1Cl)C(=O)c1ccc(NC(=O)CC2SC(N3CCCC3)=NC2=O)cc1 (configuration not stated)	Pf growth 96h inconclusive, Pf growth 48h 10µM (no result: CHX counter, Shiga toxin inh)
S=C1c2ccccc2CN1c1ccccc1	CHX counter 60, Shiga toxin inh 75
